Screening data: PubChem, National Center for Advancing Translational Sciences (NCATS)
HT1080 IDH1KD tx – toxicity to HT-1080 IDH1 knockdown cells (counter line); HT-1080 IDH1 knockdown viability, ATP luminescence, 48 h; Potency, µM (highest dose often 46.1 µM), inactives show at the highest dose activity, negative = toxicity, actives largely listed as cytotoxic; 360,000 tested, 2% active; AID 686971;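 also: 0% = DMSO wells and -100% = cell-free medium wells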
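Luminescent ATP read-out (CellTiter-Glo, 10 min at room temperature) after 48 h compound exposure at 37 °C gave viability of IDH1-knockdown HT-1080 cells. Activity was normalised to DMSO and cell-free wells, then fitted as concentration-response curves.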
TGFb SMAD3 inh – blocks TGF-b signaling | Potency, µM (titrated, usually from 46.1 µM), for inactives: at the highest dose activity, negative = inhibition, hits mostly inhibitors | 410,000 tested, 1.2% active | HepG2 CAGA-GFP TGF-b/SMAD3 reporter, GFP fluorescence, 18 h; TGF-beta stimulated, 500 pg/mL final; also: % is scaled to controls: 0 for no effect and ±100 for the full control effect; nearly all actives have a fitted effect of over 65% in size
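First, reporter cells (HEPG2 CAGA-GFP) rested 2 h at 37 degrees C. Next, compounds were pinned in and TGF-beta added to 500 pg/mL final. After 18 h, GFP was imaged per cell and summed per well.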
TDP1 cell CPT – DT40-hTDP1 cell growth loss with CPT. Potency, µM (highest dose often 46.2 µM), inactives show at the highest dose activity change, negative = growth inhibition, usual class: inhibitors. 420,000 tested, 12% active. chicken DT40 Tdp1-/-;hTDP1 cells + 20 nM CPT, ATP luminescence, 48 h; also: % is scaled to controls: 0 for no effect and ±100 for the full control effect; nearly all actives have a fitted effect of over 55% in size
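Chicken DT40 Tdp1-/- cells stably complemented with human TDP1 were seeded at 400 cells/well in medium containing 20 nM camptothecin, exposed to pin-transferred compounds, and grown at 37 °C for at least 48 hr. Viability was read as ATP luminescence.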
HepG2 tox – counter-screen for TGF-b inhibitors: cytotoxicity in HepG2 cells; HepG2 CAGA-GFP viability, ATP luminescence, 18 h; AID 588856; 410,000 tested, 0.76% active; Potency, µM (titrated, usually from 46.1 µM), for inactives: at the top dose activity change, negative = cytotoxicity, most hits filed as cytotoxic
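HepG2 CAGA-GFP cells (1000/well, DMEM with 1% FBS) received compound, then TGF-beta at 500 pg/mL final, and were incubated 18 hours at 37 degrees C. Viability was read by CellTiter-Glo luminescence. Media-only wells were set as complete cell-killing and DMSO as no toxicity.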
HT1080NT lethal – kills 2HG-producing HT-1080-NT fibrosarcoma cells; HT-1080-NT fibrosarcoma viability, CellTiter-Glo ATP luminescence, 48 h; Potency, µM (highest dose often 46.1 µM), for inactives: at the highest dose activity, negative = less viability, hits mostly cytotoxic; 360,000 tested, 1.6% active;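 also: NT is the 2HG producing partner of a matched IDH1 knockdown line; 0% = DMSO-treated cells and -100% = media-only wells without cells; nearly all actives have a fitted effect of over 55% in size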
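Viability of the 2HG-overproducing fibrosarcoma line after 48 hours of compound exposure at 37 degrees C was determined by luminescence with CellTiter-Glo, and concentration-effect curves were then fitted and categorized.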
TDP1 cell noCPT – qHTS for Inhibitors of human tyrosyl-DNA phosphodiesterase 1 (TDP1): qHTS in cells in absence of CPT; DT40 Tdp1-/- hTDP1 cells, no CPT, ATP luminescence, 48 h; Potency, µM (series often up to 46.2 µM), without a hit: at the top dose activity change, negative = growth inhibition, hits mostly inhibitors; 420,000 tested, 15% active; AID 686978, 2013; also: % is scaled to controls: 0 for no effect and ±100 for the full control effect; nearly all actives have a fitted effect of over 55% in size
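Luminescent ATP content (CellTiter-Glo) served as the growth readout. Knockout chicken DT40 cells expressing human TDP1 were exposed to compounds without camptothecin for a minimum 48 hr at 37 °C.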
Numbers without * were called inactive; u = inconclusive; x = no result shown; [ ] = remark or other dose. This is a sample that favours compounds with a hit; in the whole collection about 17% have one here. Calls follow the shape of the dose curve; as a rule, active = well fitted curve in the direction sought with a large enough effect; inconclusive = small, poorly fitted or top-dose-only effect, or another doubt; inactive = no such curve, though single readings can be large; an effect the other way counts as inactive or inconclusive. Potency is read from the fitted curve at half-maximal effect.

SMILES | HT1080 IDH1KD tx | TGFb SMAD3 inh | TDP1 cell CPT | HepG2 tox | HT1080NT lethal | TDP1 cell noCPT
CC(=O)Nc1cccc(-c2ccnc3c2CC(C)(C(=O)Nc2cccc(OC(F)(F)F)c2)O3)c1 (centres undefined) | u | 14µM* | u | -51% | 9.2µM* | u
COc1ccc(CNC(=O)c2nc(SCc3ccccc3F)ncc2Cl)cc1 | x | u | u | -29% | x | u
COc1cc(/C(O)=C(\C#N)c2nc3ccccc3[nH]2)cc(OC)c1OC | 5% | 1% | u | -28% | -1% | 13µM*
COc1ccccc1NC(=O)CCNS(=O)(=O)c1ccc2[nH]c(=O)oc2c1 | 7% | 10% | 23µM* | 1% | -1% | u
COc1ccc2cc3c(N)nn(C(=O)c4cccc(F)c4)c3nc2c1 | 8% | -4% | u | 17% | 0% | u
CC(=O)c1c(C)[nH]c(C(=O)CN2C(=O)NC(C)(CCC(C)C)C2=O)c1C (centres undefined) | 3% | 9% | -29% | -34% | -4% | u
Cc1c(NC(=O)c2cccc(NC(=O)C(C)Oc3ccccc3)c2)c(=O)n(-c2ccccc2)n1C (centres undefined) | -3% | -20% | u | -17% | 4% | u
CC1(CCC(=O)N2CCCC(Nc3ccc(F)cc3)C2)CC1 (centres undefined) | -8% | -9% | -12% | -6% | -3% | -11%
Cc1ccc(-c2nnc(SCC(C)C)n2C)cc1 | -2% | 10% | u | -25% | 3% | 21µM*
CCCCOc1ccc(C(=O)N2CCNC(=O)C2)cc1 | 7% | -3% | 14% | 1% | 21% | -4%
Cc1ccc(-n2c(NN)nc3ccccc3c2=O)c(C)c1 | -20% | -18% | u | -6% | -23% | u
CCCCOc1ccc(C(=O)N2CCC(c3nc4ccccc4o3)CC2)cc1 | x | -6% | u | -4% | x | 13µM*
COc1ccc(-c2coc3c(C(=O)NCc4ccc(C(F)(F)F)cc4)cccc23)c(C)c1 | u | -14% | u | -32% | u | -94%
Cc1onc(-c2c(F)cccc2Cl)c1-c1nnc(-c2ccc(C(F)(F)F)cc2)o1 | 26µM* | u | u | -35% | -22% | u
COc1ccccc1N1CCN(C(=O)C2CC2)CC1 | 16% | -4% | 8% | 0% | 17% | -11%
COc1ccc(-c2coc3c(C(=O)NCc4ccco4)cccc23)c(C)c1 | u | u | 18µM* | -7% | 18µM* | u
Cc1cc(C)cc(NC(=O)c2sc3nc(-c4ccccc4)cn3c2C)c1 | x | -7% | 15µM* | -8% | x | 12µM*
CCN(CC(=O)Nc1cccc(OC)c1)CC(=O)Nc1cccc2ccccc12 | 0% | -1% | u | -5% | u | u
O=C(Nc1ccc(Cl)c(Cl)c1)c1ccc(Cl)c(Cl)c1 | 6% | -21% | u | -26% | -1% | 5.8µM*
CCCS(=O)(=O)Nc1cc2c(cc1NCc1ccccc1)n(C)c(=O)n2C | x | 14% | 9.2µM* | -22% | x | u
NCCCCc1cn(CC(=O)N2CCNCC2)nn1 | 9% | -28% | 22% | 1% | -1% | 4%
NNc1ccc2nnc(C(F)(F)C(F)(F)C(F)(F)F)n2n1 | 13% | 3% | 14% | -39% | 16% | -12%
Cc1nc2ccccc2n1Cc1ccccc1Br | u | u | u | -20% | -25% | u
Cc1nn(C)c(C(=O)Nc2ccc(Cl)c([N+](=O)[O-])c2)c1Cl | -14% | 4% | 4% | 7% | -5% | -22%
COc1ccc([C@@H]2CC=C(C(=O)O)[C@H](c3ccc(C(C)(C)C)cc3)N2S(=O)(=O)c2ccc(C)cc2)cc1OC | 1% | -3% | u | -15% | 2% | 15µM*
SMILES | HT1080 IDH1KD tx | TGFb SMAD3 inh | TDP1 cell CPT | HepG2 tox | HT1080NT lethal | TDP1 cell noCPT
CCCCN(CCCC)C(=S)N/N=C/c1c(C)[nH]n(-c2ccccc2)c1=O | 6.5µM* | u | 2.1µM* | -21% | u | 2.6µM*
CCc1ccc(NC(=O)C2CCCN(c3nnc(C)c4c(C)n(-c5ccccc5)nc34)C2)cc1 (centres undefined) | x | -1% | u | -1% | x | 9.2µM*
O=C(NCC1CCCCC1)c1ccccc1[N+](=O)[O-] | -3% | 6% | u | 0% | 0% | -1%
CCSC1(SCC)N=C(N)C2(C#N)C(c3ccccc3)NC(C)=C(C)C12C#N (centres undefined) | 7% | 12% | 0% | 27% | 4% | -9%
COc1ccc(-c2noc(CSc3nnc(-c4ccncc4)n3-c3ccc(F)cc3)n2)cc1OC | -29%[9.24 µM] | -2% | u | -36% | u | u
O=C(NCC1CC1)c1ccc(-c2cn[nH]c2)c2ccoc12 | -10% | 50% | u | -3% | -1% | u
Clc1cccc(N2CCN(CCCN3CCN(c4ccccc4)CC3)CC2)c1 | u | 0% | 26µM* | -19% | -26% | u
CCCC[C@@H]1CCCO[C@@](C(=O)NCc2ccccn2)(C(F)(F)F)C1 | 1% | u | 18µM* | 4% | -1% | u
CSc1cccc(NC(=O)/C=C/c2ccc(Cl)cc2)c1 | u | u | u | -29% | u | u
O=C(CSC1=Nc2ccccc2N=C(c2ccc(F)cc2)C1)NCc1ccccc1 | x | -16% | u | -9% | x | 18µM*
CCOc1ccc(C(=O)Nc2ccc(C(=O)OCc3cc(=O)n4c(C)csc4n3)cc2)cc1 | x | 22µM* | u | -16% | x | 16µM*
CSc1nc(C)cc(OCC(=O)N/N=C/c2ccccc2O)n1 | u | u | 2.9µM* | -22% | u | u
O=C(CSc1c2c(nc3cc(Cl)ccc13)CCCC2)NCc1ccccc1Cl | x | u | 18µM* | -28% | x | 15µM*
